Among all 290,000 compounds or so, about 3,000 (1%) were called active. This is one part of a sample in which actives are shown more often than they occur. Values without a mark were called inactive. Cut-off read from the data, not from the text of the source: active = inhibition mostly above about 36% (no sharp cut-off); inactive = mostly below about 34%.
test: inhibition of NOD1-driven NF-kB reporter – cell-based, luminescence, uHTS, primary screen (AID 1578); conditions: NOD1-driven NF-kB luciferase reporter cells, at 4 µM, hits give high values;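 note: HEK-293T reporter cells stimulated with the NOD1 agonist gamma-tri-DAP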

| Structure (SMILES) | inhibition |
| --- | --- |
| CC(C)NC(=O)NC(=O)COC(=O)c1cc[n+]([O-])cc1 | -6.6% |
| Cc1ccc(C(=O)c2oc3nc(C)cc(C)c3c2N)cc1 | -6.8% |
| NC(=O)c1ccc(NC(=O)CCNC(=O)c2ccco2)cc1 | 0% |
| CCOc1ccc(C2NCCc3cc(OC)c(OC)cc32)cc1OC (stereo unspecified) | 83.1% (active) |
| COc1ccc(CC(=O)OCC(=O)NCCc2ccccc2)cc1OC | -25.2% |
| CN(Cc1ccccc1F)c1nc(-c2cccnc2)nc2ccccc12 | 25.5% |
| CN(C)Cc1nc2c([nH]1)c(=O)n(C)c(=O)n2C | 1.7% |
| N#Cc1cc2c(nc1SCc1cccnc1)CCCC2 | -35.1% |
| Cc1cc(N2CCN(c3nc(-c4ccc([N+](=O)[O-])cc4)cs3)CC2)c2ccccc2n1 | 3.5% |
| COc1ccc(-c2nc3ccccc3n2Cc2ccccc2)cc1 | 14.3% |
| CCOc1cc(C(c2c(C)[nH][nH]c2=O)c2c(C)[nH][nH]c2=O)cc(Cl)c1O | 7.7% |
| CN1CCN(C(=S)c2cn(Cc3ccccc3F)c3ccccc23)CC1 | -13.6% |
| CC(=O)c1cc2c(cc1NC(=O)CCn1cccc1)OCO2 | 5% |
| O=C(NCC1CCCO1)c1cc2c([nH]c3ccccc32)c(-c2cccc(Br)c2)n1 (stereo unspecified) | 33.6% |
| CC1CCCN1CC#CC(O)(c1ccccc1)c1ccccc1 (stereo unspecified) | 0.2% |
| CCCCOc1ccc(-c2ncc(C(=O)O)c(C)n2)cc1 | -62% |
| Cc1nc(Cl)c(C(=O)NCc2ccccc2)c(C)c1Cl | -37.4% |
| CC(=O)Nc1ccccc1NC(=O)c1ccccc1-c1ccccc1 | 73% (active) |
| CCN(CC)Cc1c(C(=O)N/N=C/c2ccc(OCc3ccccc3C)cc2)nnn1-c1nonc1N | -6.7% |
| O=C(Nc1ccc(N2CCCCC2)cc1)c1cccnc1Cl | -28% |
| C(=N\Nc1nc2ccccc2[nH]1)/c1ccccc1 | -71.3% |

| Structure (SMILES) | inhibition |
| --- | --- |
| O=C(Nc1ccccc1)c1c(F)cccc1F | -2.4% |
| O=C(CCCn1cc([N+](=O)[O-])cn1)Nc1cccnc1 | -11.6% |
| CCSC1=C(C#N)C(c2ccccc2Cl)C(C(=O)c2cccs2)C(O)(C(F)(F)F)N1 (stereo unspecified) | 64.5% (active) |
| Cc1cccc2sc(NNC(=O)c3cc(-c4cccs4)nc4ccccc34)nc12 | 86.7% (active) |
| COC(=O)[C@@]1(Cc2ccccc2)[C@@H]2C(=CC(=O)[C@H]2CC(=O)C(=O)N(C)C)CN1C(=O)c1ccccc1 | 47.7% |
| O=C(NCc1nc(-c2ccc(C(F)(F)F)cc2)no1)Nc1cc(Cl)cc(Cl)c1 | 44.1% (active) |
| CCc1nnc(NC(=O)c2ccc(NC(=O)C(C)C)cc2)s1 | -39.9% |
| O=C(c1cc2ccccc2oc1=O)N(Cc1ccc2c(c1)OCO2)Cc1ccco1 | -2.2% |
| CN(Cc1ccccc1)c1ncnc(N)c1[N+](=O)[O-] | 46% |
| CC(C)(C)NC(=O)CSc1nc2[nH]ncc2c(=O)[nH]1 | -22.7% |
| O=C(O)c1ccc(COc2ccc(CO)cc2Cl)cc1 | -26.3% |
| c1ccc(CCNc2ncnc3nc[nH]c23)cc1 | 16.7% |
| CSc1ccc(NC(=O)Nc2cccn(Cc3ccccc3F)c2=O)cc1 | 89.6% (active) |
| O=C(O)c1ccc(NC2=C(n3nnc4ccccc43)C(=O)c3ccccc3C2=O)cc1 | -3.8% |
| CC1Cc2c([nH]c3ccccc23)C(=O)N1 (stereo unspecified) | 26.8% |
| CCn1c(C)nc2cc(C(=O)n3cc(C(=O)c4cc(F)ccc4O)cn3)ccc21 | 23.8% |
| Nc1ccc(S(=O)(=O)Nc2nccc(/C=C/c3ccc([N+](=O)[O-])cc3)n2)cc1 | 14% |
| Cc1cc(C)n2nc(C(=O)N3CCN(c4ccc([N+](=O)[O-])cc4)CC3)nc2n1 | -21.8% |
| Cc1ccc(NC(=O)N(Cc2nc3ccccc3c(=O)[nH]2)Cc2cccs2)cc1 | -2.2% |
| [O-][n+]1c2c(c3c4non(O)c4ccc31)CCCC2 | 79.7% (active) |
| O=C(N/N=C/c1ccc(OC(F)F)cc1)c1ccc(CSc2nc3ccccc3[nH]2)cc1 | -27.9% |

| Structure (SMILES) | inhibition |
| --- | --- |
| Cc1ccccc1N1C(=O)CC(c2c[nH]c3ccccc23)C1=O (stereo unspecified) | -3.6% |
| Cc1ccc(S(=O)(=O)NCc2ccc(C(=O)N3CCN(c4ccccc4)CC3)cc2)cc1 | 15.5% |
| Cc1cc([N+](=O)[O-])nn1CCCC(=O)Nc1ccc(Cl)cc1Cl | -21% |
| Cc1ccc(Nc2n[nH]c(C)c2[N+](=O)[O-])cc1 | -38.4% |
| O=C(Cc1ccc(F)cc1)OCN1C(=O)c2ccccc2C1=O | 49.7% (active) |
| Cc1c(C(C)C)c(=O)n(-c2ccc(S(=O)(=O)NCc3ccccc3)cc2)n1C | 44.6% (active) |
| COc1ccccc1N1CCN(CCC(=O)Nc2cccc(Cl)c2)CC1 | -7.2% |
| O=C1N=C(N2CCOCC2)S/C1=C\c1ccncc1 | -7.7% |
| CCOc1ccc(NC(=O)CCNC(=O)Cn2ccc3ccccc3c2=O)cc1 | -20.7% |
| CSC1=NSC2=NC(=O)/C(=C\c3cccs3)C(=N)N12 | -30% |
| CCOC(=O)c1c(CCl)nc2ccccc2c1-c1ccccc1 | 19.7% |
| COc1nc(OC)nc(N2CCC(C(=O)NCC3CCCCC3)CC2)n1 | -10.9% |
| COc1ccccc1-c1cn[nH]c1-c1ccc(OCc2ccccc2F)cc1O | 0% |
| COc1ccc(C(=O)NCCCc2nc3ccccc3n2Cc2ccccc2C)cc1OC | -9.4% |
| COc1ccc(CN2CCN(c3cccc(C)c3C)CC2)cc1OC | 21.4% |
| Cc1ccc(N=Nc2[nH]c3ccccc3c2O)cc1 | -16% |
| O=C(c1cccnc1)N1CCc2ccccc2C1 | -0.9% |
| CCOC(=O)C1=C(CN2CCCCCC2)NC(=O)NC1c1ccc2c(c1)OCO2 (stereo unspecified) | -36.5% |
| COc1cc2c(=O)n(CCC(=O)NCC3CCCO3)c(=O)n(CC(=O)Nc3ccc(C)c(C)c3)c2cc1OC (stereo unspecified) | -11.3% |
